High-throughput results deposited in PubChem BioAssay by several laboratories.
sEH inh – soluble epoxide hydrolase inhibitors, primary screen, biochemical, human sEH; recombinant human sEH enzymatic activity assay; inhibition, % at 2 µM; 91,000 tested, 0.34% active; AID 707, 2007; in the data active = inhibition above about 80%
Target sequence (P34913 whole entry, looked up): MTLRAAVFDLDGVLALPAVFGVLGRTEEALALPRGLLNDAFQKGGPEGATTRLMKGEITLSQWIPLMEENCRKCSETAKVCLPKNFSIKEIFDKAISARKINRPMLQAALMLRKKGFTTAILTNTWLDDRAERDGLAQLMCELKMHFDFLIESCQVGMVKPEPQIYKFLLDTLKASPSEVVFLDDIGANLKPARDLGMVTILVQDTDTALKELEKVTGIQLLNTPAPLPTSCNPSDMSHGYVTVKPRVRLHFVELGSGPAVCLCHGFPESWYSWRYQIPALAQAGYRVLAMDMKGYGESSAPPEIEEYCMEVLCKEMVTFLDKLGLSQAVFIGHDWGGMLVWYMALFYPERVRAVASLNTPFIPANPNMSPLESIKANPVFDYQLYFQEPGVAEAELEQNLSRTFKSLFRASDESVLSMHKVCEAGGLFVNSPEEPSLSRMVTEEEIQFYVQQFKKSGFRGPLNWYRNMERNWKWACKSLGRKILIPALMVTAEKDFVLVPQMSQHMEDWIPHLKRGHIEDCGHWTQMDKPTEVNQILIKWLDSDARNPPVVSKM
CYP2C19 act – human CYP2C19 activators, primary screen, biochemical, luminescence. recombinant CYP2C19, luciferin-H EGE luminescence; hits give high values; 0 = fully inhibited enzyme, 1 = untreated enzyme. Cytochrome P450 2C19 (Homo sapiens), P33261. activation factor at 5 µM. 96,000 tested, under 10 active;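 active = activation factor of at least 2 at 5 µM in the primary screen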;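 note: 0 = wells with 2.5 mM tranylcypromine and 1 = vehicle-only wells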
CYP2C19 inhib – blockers of cytochrome P450 2C19 activity – biochemical, luminescence, ADME assay, primary screen | 96,000 tested, 21% active | CYP2C19 Supersomes, luciferin-H EGE luminescence, 30 min | P33261 | inhibition, % at 5 µM;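 active = CYP2C19 inhibition above a set limit at 5 µM in the primary screen, cut at about 50% in these data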;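 note: plate controls were negative control wells for no effect and 2.5 mM tranylcypromine positive control for full effect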
CYP2C9 inhib – blockers of cytochrome P450 2C9 activity – biochemical, luminescence, ADME assay, primary screen. P11712. CYP2C9 Supersomes, luciferin-H conversion. inhibition, % at 5 µM. 96,000 tested, 20% active;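 active = blocking of liver enzyme CYP2C9 beyond about 50% at 5 µM, limit read from the data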
CYP2C9 activ – human CYP2C9 activators, primary screen, biochemical, luminescence. recombinant CYP2C9, luciferin-H conversion; hits give high values; factor 1 = untreated enzyme, 0 = blocked. activation factor at 5 µM. 96,000 tested, 1.4% active. AID 1024, 2008;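 active = activation factor of 2 or more for CYP2C9 at a 5 µM dose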;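 note: 0 = sulfaphenazole-blocked wells and 1 = vehicle-only wells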
sEH activator – soluble epoxide hydrolase activators, primary screen, biochemical, human sEH | activation, % at 2 µM | 91,000 tested, 0.04% active | Bifunctional epoxide hydrolase 2 (Homo sapiens), P34913 | AID 717, 2007 | purified human sEH enzymatic activity, activator screen; in the data active = activation above about 37%
An asterisk follows results filed as active; / = no result shown. Sampled rows, rich in hits. Any-hit rate of the full collection: about 27%.

SMILES	sEH inh	CYP2C19 act	CYP2C19 inhib	CYP2C9 inhib	CYP2C9 activ	sEH activator
Cc1cc(C)cc(NC(=O)CCc2nc3ccccc3[nH]2)c1	-1	1	1	-29	1.3	1
COc1ccccc1Oc1ccc(S(=O)(=O)N2CCCC2)cc1	2	0.4	56*	78*	0.2	-1
CN(Cc1ccccc1)C(=O)C1CCN(Cc2ccc(F)cc2)CC1	/	0.9	7	-7	1.1	/
COc1ccc(C)cc1NC(=O)c1ccc2c(c1)OCO2	5	0.1	86*	-76	1.8	-6
CCOC(=O)C1=C(c2ccccc2)OC(N)=C(C#N)C1C(C)C (stereo unspecified)	-5	0.7	32	10	0.9	8
CCOC(=O)CSc1nc(N2CCOCC2)c2c(c1C#N)CC(C)(C)N(C)C2	/	0.8	22	73*	0.3	/
CCCCNS(=O)(=O)c1ccc(OC)c2ncccc12	5	0.8	20	-23	1.2	-2
COc1ccc(S(=O)(=O)Oc2ccc3c(c2)O/C(=C\c2cccnc2)C3=O)cc1	-7	0.3	75*	92*	0.1	6
c1ccc2sc(N3CCOCC3)nc2c1	/	0.9	13	-4	1	/
Cc1ccc(C(=O)OCC(=O)Nc2ncc(Cl)cc2Cl)cc1NC(=O)c1ccco1	12	0.1	92*	69*	0.3	-11
O=C(NC1CCCC1)C(c1cccs1)N(C(=O)c1ccco1)c1ccc2c(c1)OCCO2 (stereo unspecified)	-7	0.2	80*	78*	0.2	7
COc1cccc(C2C(C(=O)OC(C)C)=C(C)Nc3ncnn32)c1 (stereo unspecified)	4	0.7	30	48	0.5	-2
CCN(C(=O)CN1CCN(C)CC1)c1cccc2ccccc12	4	1.1	-14	-6	1.1	-1
O=C(CCCn1c(=S)[nH]c2cc3c(cc2c1=O)OCO3)N1CCN(C2CCCCC2)CC1	7	0.9	9	50*	0.5	-4
O=S(=O)(c1ccc(F)cc1)N1CCN(c2ncnc3c2cnn3-c2ccccc2)CC1	14	1	4	3	1	-13
Cc1ccc(C(=O)n2nnc3ccccc32)cc1	-9	/	/	/	/	13
O=c1cc(CSc2ccc(S(=O)(=O)N3CCCCC3)cn2)nc2sccn12	-3	0.3	66*	80*	0.2	0
COc1ccc(C(=O)Nn2c(SCC(=O)NCc3ccccc3)nc3ccccc3c2=O)cc1	12	0.9	5	74*	0.3	-14
CC(=O)Nc1ccc(NCC(O)COc2ccccc2)cc1 (stereo unspecified)	4	0.4	56*	34	0.7	-2
COC(=O)c1ccc(CN(C)S(=O)(=O)c2ccc(C)cc2)o1	/	0.1	91*	58*	0.4	/
CC[n+]1c(/C=C/C=C/N(C(C)=O)c2ccccc2)sc2ccccc21	-9	/	/	/	/	12
CCCOc1cc(CN2CCCCC2)cc(C(C)=O)c1	7	1.2	-17	-18	1.2	-6
O=C(c1ccco1)N(Cc1cc2ccccc2[nH]c1=O)C1CCCCC1	5	0.9	13	54*	0.5	-9
COCc1cc(Sc2ccc(Br)cc2)nc(-c2ccccc2)n1	16	1	3	40	0.6	-16
Cc1ccc(C(=O)NCc2ccccn2)c(Cl)c1	5	0.9	8	10	0.9	-6
SMILES	sEH inh	CYP2C19 act	CYP2C19 inhib	CYP2C9 inhib	CYP2C9 activ	sEH activator
CCCCn1c(-c2csc3c2CCC(C)C3)n[nH]c1=S (stereo unspecified)	-8	0.7	26	47	0.5	9
COc1cc(OC)c(C2CC(=O)N3CN(c4ccccc4C)CSC3=C2C#N)cc1OC (stereo unspecified)	/	0.5	49	86*	0.1	/
CCN1CCN(S(=O)(=O)c2ccc(Cl)c(C(=O)Nc3nnc(CC(C)C)s3)c2)CC1	3	0.9	6	22	0.8	-2
CCOc1ccc2nc(NS(=O)(=O)Cc3ccccc3)sc2c1	2	0.2	77*	96*	0	0
Cc1cc(C)c(S(=O)(=O)c2ccccc2)c(OC(=O)c2cc(F)c(F)cc2Cl)n1	5	1	3	7	0.9	-4
C/C(N)=C(/C#N)C(=O)CSc1nnc(Nc2ccccc2C)s1	-16	0.4	60*	45	0.6	16
Cc1nc2nc(Cc3ccccc3)[nH]n2c(=O)c1Cc1ccccc1	-10	1.1	-13	-1	1	8
CC(=O)c1cccc(NC(=O)C2CCN(S(=O)(=O)c3cccs3)CC2)c1	25	0.1	92*	68*	0.3	-27
O=C(c1c(Cl)cccc1Cl)N1CCN(c2ccccn2)CC1	-10	0.6	37	63*	0.4	10
COc1ccc(C)cc1NC(=O)c1nnn(Cc2cc(C)ccc2C)c1N	-4	0.8	17	-142	2.4*	5
COC(=O)C1=C(C)N2C(=O)CSC2=NC1c1ccc2c(c1)OCO2 (stereo unspecified)	/	0.4	65*	50*	0.5	/
CC(=O)N1CCn2c3ccc(C)cc3c3cccc1c32	6	/	/	/	/	-3
CC(=O)Nc1cnn(Cc2ccc(Br)cc2)c1	0	0.3	66*	23	0.8	-5
Nc1nnc(CSCc2ccc(F)cc2)s1	/	0.5	48	-1	1	/
Cc1cccc(C(=O)NC(=S)Nc2ccc(S(=O)(=O)N(C)c3ccccc3)cc2)c1	0	0.7	31	66*	0.3	3
O=C(C(NS(=O)(=O)c1cccs1)c1ccccc1)N1CCN(c2ccccc2)CC1 (stereo unspecified)	20	0.5	54*	28	0.7	-22
COc1ccc(CCNC(=O)C(=O)NCc2ccc(C)cc2)cc1OC	11	0.9	12	-5	1.1	-8
CSc1ccc(Cn2nnc(C(=O)Nc3ccc(C)c(C)c3)c2N)cc1	-9	0.6	37	25	0.7	6
C=C(C)Cn1c(SCC#N)nc2ccccc2c1=O	0	0.5	47	45	0.6	2
COCCNC(=O)CSc1nc(-c2ccccc2)cs1	10	0.8	22	6	0.9	-6
S=c1[nH]c2cc(Cl)ccc2s1	8	0.9	7	17	0.8	-6
